In all, about 53,000 sequences went through this assay and about 3,700 (7%) were called active. Only a selection was taken, and actives are over-represented in it overall. Unmarked numbers belong to inactive results.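 How the source made its calls: active means gene knockdowns whose robust z-score for IL-1 alpha signal is at least 2 or at most -2, so actives lie on both sides; inactive means the rest.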

69 sequences from PubChem BioAssay AID1508600 (Functional Genomics Laboratory (NCATS/FGL), 2020) can be followed below.

This test in a line: Components of the Cytosolic LPS Sensing Pathway: Gene Identification via Genome-wide siRNA Screen.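 Further: robust z of the log signal after scaling to non-targeting control siRNA wells of the plate.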 The following applies: RAW264.7 macrophages, IL-1a HTRF, actives lie on both sides, screened at 100 nM (by protocol), cells primed 5 h with Pam3CSK4 first. The essentials:
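Cells (RAW264.7, 1×10^4 per well) were transfected with siRNA at 100 nM and cultured 48h at 37 degrees C. Pam3CSK4 was added for 5 hours; LipidA transfection followed for 24 hour. IL-1a was then measured by HTRF.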
(In general: TR-FRET usually uses a lanthanide donor and a delayed reading to cut background.)
GGUCUUUGACAUUUUGAAUTT against Lrrk2: the z-score is -0.295.
The value for GGACUAUGCUGUCCAGAUCTT against Ntn1 was -0.432.
With GGAUGACUUGAUUAUCUUUTT against Adrm1 the figure was 0.603; with GGGACUGGAUCCUUGAUAUTT against Ebi3, 0.677.
In the case of GGCACAUUCAUAGAACAAGTT against Znrd1as, the z-score was 2.01 (active).
With GGCAGAAACGUGGACUAAATT against Mmp12 the figure was -1.29; with GGAAAGACCUAAGCAAUUATT against Klhl28, -0.287.
In the case of GGCCAUGAGGAAAACAAGATT against Coro7, the z-score was -1.01.
In the case of CCCUUGAACAUUCUACUCUTT against 1700012A03Rik, the z-score is -0.955.
With GCUUGUUCGGGAAUCUUAUTT against Olfr292 the figure was 0.116; with GCUGCUCAAACAUAAUGAATT against Osbpl2, -0.419.
With GGAACCAGUGCUGCAUUUATT against Defb41 the figure was -2.05 (active); with CCGAAAUGUGUGUUUUAAATT against Vapb, 1.57; with GGAGUUACGGGAUUCCGUUTT against Kras, 1.7.
The value for GGCUACUGUAGGAAGAAAUTT against Defb20 was 1.7; that for GGUUAUUUGGAAGUGCUACTT against Esx1 was 2.81 (active).
On to GCAGAUAAUCUAGCAAAGATT against Agps, for which the z-score was 0.903.
The value for GGCCAUUACCCAUGAGACUTT against Cd63 was 0.997; that for GCUUCCAAUUACUUAUCCATT against Phc3 was -0.0705; that for GCUUGGCCGUGAUUGUUGCTT against Fndc10 was 2.35 (active).
With GGGAUAAAGAUGAAGAACUTT against Tmem167b the figure was 1.31; with GCCUUGGACUGCUUUGGAUTT against Dync1li1, -0.379; with GGAAAUUUUUUCCUUUCCUTT against Olfr211, -0.638.
With GGUGCACUUUGAAUCAGGGTT against Uchl4 the figure was 0.91; with GCAUCCUUGACCGAUACUATT against Psmb2, -2.78 (active); with GGAGACUGACAAGAAAAUUTT against Gm16367, -0.967.
Consider GGAAAUUAAACAGAAACAGTT against Ube2j2, for which the z-score is -0.471.
With GGAGCUGCUAUGUACACAUTT against Bptf the figure was 0.364; with GAUCAUCGGCAUUUUGAACTT against Il4, -0.527; with GGACCUGAAACACGCCAAUTT against Cdk18, -0.35.
The value for GGGAUUGUAACAGCAUCCCTT against Epha6 was 0.594; that for GGACAACUUCAACAGCACUTT against Rab13 was -1.31; that for GGCAGUGAUGUUUCUCUCGTT against Tmem198b was 0.152.
The value for GCAUAUCUAUAACAGAGCCTT against Rnase2a was -1.23.
In the case of CCUAAAUUUCCAACAGUCCTT against Tmem81, the z-score is 2.05 (active).
With GGACUUCUACACCUCGAAATT against Amz2 the figure was -1.05; with GCCACUCACCUAGCAAAGATT against Fbrsl1, -1.36.
In the case of CCAGCCUUCAAUUGUGGUCTT against Scn1b, the z-score is 0.672.
As to GCAAGAUUCAGAGUGCAGCTT against Txlng, the z-score was -1.09.
With GGAGUUGUCUACCAAAGUUTT against Reep5 the figure was 0.609; with GCUAACCAUGUGACAAUAATT against Timm8a1, -1.39; with CCACAAGAUUGUUUCAGAATT against Lingo4, 0.216.
With GGAACUGAUGAUGGACCAGTT against Slc4a1 the figure was 3.39 (active); with GCUGCUGGAGUGCAACUAATT against Tradd, 0.391; with GGUCACAGACAUUCCCGAATT against Atad2, -2.89 (active).
With GGAAGGAAGAAGACAAUAATT against Nudt16l1 the figure was -0.438.
Consider CCAACGCGCACGGCCGCGCTT against Tmem158, for which the z-score was -0.359.
The value for GGAAAAUGGAGAACUAAAGTT against Uxs1 was 1.88; that for GGAAAUAUCCUAAACAGAATT against Gdpd2 was -0.864.
As to GGAGAGCUUGUUCAAGUGCTT against Zxdc, the z-score is -0.86.
With GGCAGCAGGAUGCAGAAAUTT against Ngef the figure was -2.43 (active).
GGGAGAGAACGUGUUCUUCTT against P2rx6: the z-score is -0.477.
The value for GGCUAAAAAGAGUAGACUATT against Irs1 was 1.14.
With CGUACCAUGGUCAAGACGUTT against Tpcn1 the figure was 0.692.
The value for GGAAGGAGAAAGAGUAUGATT against Mnt was 0.525; that for CCUCUCCAACAACCAACUATT against Lrrc47 was -0.27; that for GCCUGGUUAUUAAUUUAUCTT against Dzank1 was -0.724.
For the sequence GGAACCUAAACGAACAAGGTT against Col6a2, the z-score was 2.18 (active).
GGUCCACAGAUUCUUCUAATT against Zfa-ps: the z-score is -0.761.
The value for GCUAAUAGUCAUUAAACUGTT against Zfp2 was 1.76; that for GCUUGAUGACUACCACUGATT against Rrp36 was 0.496.
CCAGAAUACUGGGAUACAATT against B4galnt3: the z-score was -0.577.
With GCGAGACUAUCAAAUCUAUTT against Gabra4 the figure was 0.948; with GGAGCAUCUCAAACCUUCATT against Lancl3, -3.8 (active); with GGGCUUUAGCCUGAGCGAUTT against Gpc1, -0.916.
The value for “CCUACCCAAACCUACUAAATT against Gpt2” was -0.168.
The value for GUUUAACUACAACAAUGAGTT against Dcpp1 was 1.23; that for GGGUGAUAAAAUUCAGAUUTT against Gpr88 was 2.07 (active).
Turning to GGAGAAGCUCUUAAAGAAATT against Traf3ip3, the z-score is 0.959.
